Assay outcomes (PubChem)
Shown is part of a subset that was picked to be rich in hits.
Pf Dd2 growth – inhibitors of Plasmodium falciparum Dd2 growth. Potency, µM (titrated, usually from 28.9 µM), for inactives: top-dose activity, negative = inhibition, hits mostly inhibitors. P. falciparum Dd2 growth, SYBR Green, 72 h. actives 4.3% (n = 120,000); active = well fitted inhibition curve with a large enough effect;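 note: plate controls were DMSO vehicle for no effect and reference drug for full effect; nearly all actives have a fitted effect of over 65% in size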
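Infected erythrocytes (Dd2, 0.3% parasitemia, 2.5% hematocrit final) are added to compound in RPMI-1640/Albumax II medium, grown 72 h at 37C in low oxygen, then lysed with saponin/Triton-X containing SYBR Green and read by fluorescence.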
* marks the source's active call; other numbers are inactive results; i = inactive; [ ] = dose if it differs, or a comment. Potency is the fitted concentration of half-maximal effect.

SMILES	Pf Dd2 growth
COC[C@H]1CCCN1C(=O)C[C@@H]1O[C@H](CNC(=O)c2ccccc2)[C@@H](O)[C@H]1O	7.3%[44.1 µM]
COc1cccc(CC(=O)N2CCCN(c3cc(-c4ccc(Br)cc4)[nH]n3)CC2)c1	-16.4%
COc1cccc(C2Cn3nnc(-c4nc(-c5ccc(Cl)cc5)no4)c3CO2)c1 (stereo not drawn)	i
CN(CCCc1cnn(C)c1)C(=O)C1CNCCO1 (stereo not drawn)	19.3%
O=C(COc1ccccc1)Nc1ccc([C@@H](O)[C@H]2COCC(=O)N2CCCc2ccccc2)cc1	7.94µM*
COc1cc(C2CC(=O)Nc3c2c(C)nn3-c2nc(C)cc(C)n2)cc(OC)c1O (stereo not drawn)	-26.5%
CCc1ocnc1C(=O)N1CCC2(CC1)CC(c1ccccc1)CN(C)C2 (stereo not drawn)	-19.8%
CCc1nc(-c2c3n(c(=O)n(CC(=O)Nc4ccc(Cl)cc4F)c2=O)CCCC3)no1	i
CC(C)c1noc(-c2cccn3c(CNC(=O)c4c(F)cccc4F)nnc23)n1	-16.9%
COc1cccc(NC(=O)CSc2nc3c([nH]c4ccccc43)c(=O)n2-c2ccccc2)c1	5.62µM*
COc1ccc(CCC(=O)Nc2ccc(-c3nnc4n3CCCC4)cc2)cc1	-5.7%
CCCn1cc2c3c(cccc31)CN(C(=O)c1ccc(OC)cc1)CC2	i
COCc1cc(C[C@@H]2C[C@H](NC3CCC3)C2(C)C)no1	i
CC(=O)N1Cc2ccccc2NC(=O)C12CCNCC2	19.6%
CCc1noc(-c2cccn3c(CNC(=O)c4cccc(OC)c4)nnc23)n1	i
CN1CCN(c2ncc(C(=O)O)c(-c3ccccc3)n2)CC1	6.3%
O=C(NC1CCCCC1)O[C@@H]1CO[C@H]2[C@@H]1OC[C@@H]2n1nnnc1SCc1ccco1	i
O=C(Cn1cc(SCc2ccccc2Cl)c2ccccc21)N1CCCCCC1	-21.1%
COc1ccccc1-c1nc2cc(NC(=O)c3ccccc3Cl)ccc2o1	1.2%
COc1cccc(CC(=O)N2CCCC(CN3CCCC3)CC2)c1 (stereo not drawn)	1µM*
Clc1ccccc1CNc1nc2ccccc2c2nc(-c3ccccc3)nn12	i
OCC1CN(Cc2ccc(C(F)(F)F)cc2)CC12CCNCC2 (stereo not drawn)	i
COc1ncccc1CNC[C@H]1O[C@@H]2C[C@@H](CC(=O)N3CCC(F)(F)C3)O[C@@H]2[C@@H]1O	33.4%[44.1 µM]
CCn1cc(S(=O)(=O)c2cc(C)cc(C)c2)c(=O)c2cc(F)c(N3CCCC3)cc21	i
O=c1c2c(CO)c(-c3ccccc3)nn2ccn1Cc1ccccc1	-8.2%
SMILES	Pf Dd2 growth
COc1ccc(-c2noc([C@@H]3CCCN3C(=O)c3cc(Cl)ccc3OC)n2)cc1	-9.4%
CCC1(N2CCN(S(=O)(=O)c3cccc4cccnc34)CC2)CCN(C(=O)NC)C1 (stereo not drawn)	-1.8%
O=C(Cc1ccc(F)cc1)N1CCC(c2nn(Cc3ccccc3)c(=O)[nH]2)CC1	-13.5%
O=C(NCCc1ccc(Cl)cc1)c1nc(-c2ccc(Cl)nc2)c2cnccn12	8.91µM*
Cc1cnc(C(=O)NC2C[C@H]3CC[C@@H](C2)N3C(=O)c2sccc2C)cn1 (stereo partly drawn)	i
O=C(Nc1ccc(O)c(-c2nc3ccccc3o2)c1)c1ccc(Br)cc1	2.82µM*
O=C(Cc1ccccc1)N1CCC(c2noc(-c3cnccn3)n2)C1 (stereo not drawn)	i[5.79 µM]
COc1ccc(-c2onc(C)c2C(=O)N(C)Cc2cc(OC)c(OC)c(OC)c2)cc1	10µM*
CC(C)C[C@H](NC(=O)Cn1nc2c(cc1=O)CCCCC2)c1nnc2ccccn12	-8.4%
O=C(COc1ccccc1)N1CCC(c2noc(-c3ccncc3)n2)C1 (stereo not drawn)	16.4%[5.79 µM]
O=C(c1ccncc1)N1CCC(N2C(=O)C3(CCCC3)C2c2ccccc2)CC1 (stereo not drawn)	i
CCC1CN(C(=O)c2ccc(NCc3cnn(CC)c3)nc2)CCN1C(C)C (stereo not drawn)	-6.3%
CCCCC(=O)NC1CCN(c2cn[nH]c(=O)c2)CC1	2.82µM*
Cc1noc(C)c1-c1cc2cc(C(C)C)oc2c(NCCN2CCOCC2)n1	10µM*
CN1Cc2cccn2CC1CNC(=O)Cc1ccccc1 (stereo not drawn)	-18.9%
Cc1n[nH]c(C)c1CNC(=O)CCC[C@@H]1[C@H]2CCCN3CCC[C@@H](CN1Cc1ccccc1)[C@@H]23	-12.4%
CCNC(=O)N1CCC(c2noc(-c3ccncc3)n2)C1 (stereo not drawn)	14.9%[5.79 µM]
NC(=O)[C@@H]1CN(C(=O)c2ccco2)C[C@H]1COc1ccccc1	0.4%
COc1cccc(NC(=O)c2cc3c(N4CCSCC4)nc(C)cn3n2)c1	i
COc1cc(=O)n2c(c1C(=O)Nc1cc(Cl)ccc1Cl)CCCC2	-17.6%
O=C(NCc1cccc(Cl)c1)c1ccc2nc(N3CCCCC3)sc2c1	i
CCc1cc(N2CCC(N3CCSCC3)CC2)n2nccc2n1	-21.5%
CCN1c2cc(C(=O)Nc3ccc(F)c(F)c3)ccc2C(=O)N2CCCCC21 (stereo not drawn)	-2.8%
NC(=O)[C@@H](Cc1ccccc1)NC(=O)[C@@]1(O)C[C@@H](O)[C@H](O)[C@@H](NS(=O)(=O)c2cccc(C(F)(F)F)c2)C1	-0.4%
COc1ccc(C(=O)N2CCC(N3C(=O)C4(CCCC4)C3c3ccccc3)CC2)cc1 (stereo not drawn)	-11.4%
Cc1ccccc1-n1nc(C)c(CCC(=O)NC2CC2)c1Oc1ccccc1	i
CN1c2cc(C(=O)Nc3cccc(Br)c3)ccc2C(=O)N2CCCCC21 (stereo not drawn)	-11.1%
